Drawing on PubChem BioAssay AID1259398 (Fisher Drug Discovery Resource Center, 2018), this text covers inhibition for 90 compounds.

“And” between values parts separate entries of the source, which are not always exact repeats. Equal values may be shown once. The whole screen tested about 290,000 compounds, of which about 230 (0.079%) were called active. This is one part of a sample in which actives are shown more often than they occur. Unmarked numbers belong to inactive results. No stated cut-off is given here; in the data, active means inhibition above about 40%; inactive means the rest.

For this test, the target named is Cyclic GMP-AMP synthase (Homo sapiens) (UniProt Q8N884). Kind of test: Biochemical Kinase-Glo luminescence primary assay, human cyclic GMP-AMP synthase inhibition (AID 1259398).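 Further: 0% = vehicle reaction and 100% = reaction without DNA for no activity.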 To be noted: recombinant h-cGAS, ATP depletion, at 12.5 µM, stronger effect = higher value.
Cyclic GMP-AMP synthase (Homo sapiens), sequence (Q8N884 whole entry, looked up): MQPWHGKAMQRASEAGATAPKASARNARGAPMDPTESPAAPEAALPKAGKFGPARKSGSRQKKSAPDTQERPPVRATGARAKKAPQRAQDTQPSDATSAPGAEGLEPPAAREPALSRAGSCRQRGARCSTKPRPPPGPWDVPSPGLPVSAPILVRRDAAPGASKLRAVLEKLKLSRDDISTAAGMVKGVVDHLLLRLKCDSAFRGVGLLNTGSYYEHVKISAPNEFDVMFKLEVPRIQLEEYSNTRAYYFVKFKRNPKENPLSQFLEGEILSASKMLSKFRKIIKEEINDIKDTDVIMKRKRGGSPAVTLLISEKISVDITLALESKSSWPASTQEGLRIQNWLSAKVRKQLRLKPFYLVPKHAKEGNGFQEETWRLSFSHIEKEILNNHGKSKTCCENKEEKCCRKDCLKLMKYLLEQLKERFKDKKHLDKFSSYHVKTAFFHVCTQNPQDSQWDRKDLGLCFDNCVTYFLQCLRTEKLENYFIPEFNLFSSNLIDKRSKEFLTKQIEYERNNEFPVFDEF
For `COCCCN(CC(=O)N(Cc1ccc2c(c1)OCO2)Cc1cccs1)C(=O)C1C[C@H]1c1ccccc1` (stereo not given in full), the inhibition (as a rule, the relative decrease from the control value, in per cent) is -8.64%. Take `Cn1cc(CN2CCN(c3ccc(Cl)cn3)CC2)c(-c2ccc3c(c2)OCCO3)n1`: the inhibition is -7.9%.

As for `CC(=O)N1CCN(C(=O)COC(=O)c2ccc3ccccc3c2O)CC1`, the inhibition was -3.7%. For `CCN1CCN(c2ccccc2NS(=O)(=O)c2cc(Br)ccc2OC)CC1`, the inhibition is -2.43%.

Take `CCCc1c(C(=O)NCc2cccnc2)cnn1-c1ccccc1C`: the inhibition was -8.73%. `COc1ccc(-c2nc3ccccc3c(=O)n2Cc2ccc(F)cc2)c(OC)c1OC`: the inhibition was -5.68%.

For the compound `CCc1nnc(CNc2cc(Cl)ccc2F)n1C`, the inhibition is -5.8%.

With `Cn1c(=O)[nH]c(=O)c2c1nc(N1CCN(Cc3ccccc3)CC1)n2Cc1cccc(Cl)c1`, the inhibition is -7.67%. As for `CC(=O)CC1C(CC(=O)O)C1(C)C` (stereo not given), the figure is -5.25%; as for `N#CCCN(CCC#N)Cn1c(=O)oc2cc(Br)ccc21`, -6.19%; as for `COc1cccc(-c2nc(OCc3ccc(F)cc3)nn2-c2cccc(NC(=O)C3CCC3)c2)c1`, -6.9%. As for `CC(CN1CCOCC1)NC(=O)N1CCCc2cc(F)c(F)cc21` (stereo not given), the inhibition is -4.63%. Under `CCc1[nH]n(-c2ccc(Cl)c(Cl)c2)c(=O)c1C1=C([n+]2cccc(C)c2)C(=O)N(CC(C)C)C1=O` stands -10.4%; under `CC(C)(CCl)C(=O)N1CCN(c2ncnc3c2nnn3-c2cccc(F)c2)CC1`, -5.18%; under `COc1cccc(CSc2nnc(CNC(=O)Nc3cc(C(F)(F)F)cc(C(F)(F)F)c3)n2-c2ccc(C)cc2)c1`, -18%. For the compound `CN(Cc1nc2ccccc2n1C)C(=O)[C@H]1CCCO1`, the inhibition is -5.26%.

Consider `O=C(c1cn[nH]c1-c1ccc(F)cc1)N1CCN(S(=O)(=O)c2ccccc2)CC1`, for which the inhibition is -8.02%.

On to `O=C(c1cc(-c2ccccc2F)on1)N1CCc2ccc(O)cc2C1`, for which the inhibition is -0.786%. For `CCCc1nnc2sc(Cc3csc(C)n3)nn12`, the inhibition is -7.66%. On to `O=c1c(O)c(Br)ccc2c(Br)c(O)c(O)c(O)c12`, for which the inhibition was 70.1% (active). As for `O=C1NC(C(=O)N2Cc3cnc(-c4ccccc4)nc3C2)CO1` (stereo not given), the figure is -0.988%; as for `COCCNC(=O)c1ccc(CSc2nnc(Cc3ccccc3)n2-c2ccc(OC)cc2)cc1`, 5.06%; as for `Cc1ccc(C)c(C(C)NC(=O)c2ccccc2-c2nn[nH]n2)c1` (stereo not given), -2.34%.

As for `Cn1cnnc1Sc1ccc(Cl)cc1NC(=O)C1CCCCC1`, the inhibition is -8.95%. Regarding `Cc1ccnc2nc(C(=O)N3CCCC3CN3CCCC3)nn12` (stereo not given), the inhibition was -10.3%. Under `CC(C)CSc1nc2c(c(=O)n(C)c(=O)n2C)n1CC=Cc1ccccc1` stands -0.843%. As for `C=CCNc1ccccc1C(=O)N1[C@@H]2CC[C@H]1CC(O)C2` (stereo not given in full), the figure is -2.12%; as for `CCC(CO)N(Cc1ccc(F)cc1)Cc1c(C)nn(C)c1Cl` (stereo not given), -10.3%. In the case of `Cc1ccc(Nc2nc(Nc3cccc(F)c3)nc3nccnc23)cc1Cl`, the inhibition is -0.96%.

For `COc1ccccc1OC1CCN(C(=O)CCC2(Cc3ccccc3)CCC(=O)N2)CC1` (stereo not given), the inhibition is -5.11%. On to `NS(=O)(=O)c1ccc(CNc2ccc3ncc(-c4ccc(Oc5ccccc5)cc4)n3n2)cc1`, for which the inhibition was -8.75%. Turning to `CCCCC(=O)N(C)c1c(C)nc2ccc(C(=O)NCCCN3CCCC3=O)cn12`, the inhibition was -4.09%. Regarding `Cc1sc2ncn(CC(=O)O)c(=O)c2c1C`, the inhibition is -2.86%. Take `N#CC1C(=N)SC(=N)C(C#N)C1c1cccc(O)c1` (stereo not given): the inhibition is 65.3% (active). As to `COc1cc(CN(C)C(=O)c2cc(N3CCN(c4cccc(C(F)(F)F)c4)CC3)nc3ccccc23)cc(OC)c1OC`, the inhibition was -6.59%. For `Cc1ccccc1N(CCCN1C(=O)c2cccc3cccc(c23)C1=O)C(=O)c1ccc([N+](=O)[O-])cc1`, the inhibition was -1.77%. Under `Cc1ccsc1C(=O)N1CCCC(CNC(=O)c2ccc(-c3ccccc3)cc2)C1` (stereo not given) stands -7.02% and -6.34%; under `Cc1ccc(-c2cc(C(=O)O)[nH]n2)c(C)c1`, -5.69%; under `Cc1cccc(S(=O)(=O)N2CCN(c3cc(-n4ccnc4)nc(C)n3)CC2)c1`, -1.12%.

On to `O=C(CCCOc1cccc(Cl)c1Cl)N1CCN(C2CCOC2)CC1` (stereo not given), for which the inhibition was -4.45%.

In the case of `CCc1c(C(=O)N2CCCC2)c(CC(C)C)nn1-c1ccc(Cl)cc1`, the inhibition is -4.87%. Take `CC(C)(CNC(=O)c1cc2cccc(F)c2o1)C1CCCCO1` (stereo not given): the inhibition was -5.71%.

Consider `CC(NC(=O)c1ccc(Br)cc1F)C(=O)N1CCOCC1` (stereo not given), for which the inhibition was -5.97%. Under `Cc1ncc(CN(C)CC2CCN(c3ccccc3)C2)[nH]1` (stereo not given) stands -4.21%.

Consider `Cn1c(CC2CCNCC2)nnc1SCc1noc(C2CCCO2)n1` (stereo not given), for which the inhibition was -3.73%. As for `Cc1ccc(/C=C/C(=O)N(C)C(C)c2cccc(S(N)(=O)=O)c2)o1` (stereo not given), the figure is -0.284%. For `CN1CCN(Cc2cc(F)ccc2-n2cccn2)CC1CCO` (stereo not given), the inhibition was -8.61%.

For `c1ccc(Cc2nn3c(Cn4cnc5ccccc54)nnc3s2)cc1`, the inhibition is -1.85%. As for `O=C(OCC(=O)N1CCCC1c1ccc(Cl)c(Cl)c1)C1CCOC1` (stereo not given), the figure is -2.27%. As for `CCC(C(=O)N1CCN(C(C(=O)Nc2cccc(Cl)c2)C2CCCC2)CC1)c1ccccc1` (stereo not given), the inhibition is -0.887%. Regarding `O=[N+]([O-])c1cc(S(=O)(=O)C(F)(F)F)ccc1Oc1ccc2oc3c(c2c1)CCCC3`, the inhibition is 50.2% (active). As to `COCCNC(=O)Cn1nc2c(c1NC(=O)Cc1ccc(F)cc1)CSC2`, the inhibition is -6.17%. Consider `CC(C)n1nccc1NC(=O)CN(C)S(=O)(=O)c1ccc(Cl)s1`, for which the inhibition is -6.6%.

On to `N#CC1C(=N)SC(=N)C(C#N)C1c1ccco1` (stereo not given), for which the inhibition was 53.9% (active). As for `Cc1cc(NC(=O)Cc2cccs2)n(-c2nc(-c3cccs3)cs2)n1`, the inhibition is -2.04%.

`COc1nc(C)cc(C)c1CNC(=O)C(=O)N1CCc2ccccc21`: the inhibition was 4.25%. Turning to `Cc1cc(C)n(CC2CCN(C(=O)C3CCN(S(C)(=O)=O)CC3)CC2)n1`, the inhibition is -9.09%. For the compound `O=C(c1cnc(-c2ccncc2)nc1)N1CCOC(CCCc2ccccc2)C1` (stereo not given), the inhibition is -8.45%. Consider `CCCCS(=O)(=O)N1CCCN(c2nc(CCC)nc3onc(-c4cccc(C(F)(F)F)c4)c23)CC1`, for which the inhibition was -3.14%. For `O=C(NCc1n[nH]c(=S)n1C1CC1)c1noc2c1CCCC2`, the inhibition was -5.91%. With `OC(COCc1ccco1)CN(Cc1ccccc1)C1CC1` (stereo not given), the inhibition was 1.45%.

With `CC(Nc1nc2c(c(=O)[nH]c(=O)n2C)n1Cc1ccccc1)c1ccccc1` (stereo not given), the inhibition was 2.23%. For `CC[N+](C)(CC)CCC[n+]1c(-c2ccccc2)c2cc(N)ccc2c2ccc(N)cc21`, the inhibition is 57.3% (active). On to `CC(C)CNC(=O)c1c(O)nc2sccn2c1=O`, for which the inhibition was -9.43%.

For `O=C(CCSCc1ccccn1)NCc1ccc(Br)s1`, the inhibition was -8.25%. As for `COCc1nnc2sc(Cc3ccc4c(c3)CCCC4)nn12`, the figure is 45.2% (active); as for `Cc1ccc(OC(C)C(=O)N(C)C2CCS(=O)(=O)C2)c(Br)c1` (stereo not given), -12.8% and -9.58%. With `CC(C)CN(CC(C)C)C(=O)c1cccnc1Nc1cccc(C(F)(F)F)c1`, the inhibition was -2.78%. With `O=C(O)C=Cc1ccc(Br)s1`, the inhibition is -0.785%. In the case of `Cc1nn(C)c(C)c1CN(C(=O)C1CC(=O)N(CC(C)C)C1)C1CC1` (stereo not given), the inhibition is -3.8%. As to `O=C1CN(C(=O)C2CCCC2)CC(O)CN1Cc1cccc(F)c1` (stereo not given), the inhibition was 11.5%. In the case of `COc1cccc(-c2nn(Cc3ccccc3)c(=O)c3nc(C)sc23)c1`, the inhibition was -0.0493%. Under `Cc1noc(C)c1S(=O)(=O)N1CCCC1c1ccccn1` (stereo not given) stands -4.73%. Take `CC1CCCN(c2nn3c(C(=O)NCCN4CCCCCC4)cc(=O)nc3s2)C1` (stereo not given): the inhibition is -1.82%.

Take `COCCN(CCC(=O)N1CCC(Cc2ccccc2)CC1)c1nc(Cc2cccc(OC)c2)ns1`: the inhibition was -5.55%. As for `CCc1nc2ccc(C(=O)NCCNC(C)=O)cn2c1N(CC)Cc1cccc(Br)c1`, the figure is -6.29%. On to `O=C(O)c1cc(-c2ccco2)nn1-c1ccccc1Cl`, for which the inhibition was -7.88%.

Take `CCC(C(=O)N(CC(=O)N1CC(=O)N(c2cccc(Cl)c2C)C1)Cc1ccco1)c1ccccc1` (stereo not given): the inhibition was -7.01%. As to `N#CC1C(=N)SC(=N)C(C#N)C1c1ccnc2ccccc12` (stereo not given), the inhibition was -1.27%. Consider `CC1CCc2c(sc(NC(=O)c3cccs3)c2C(=O)Nc2ccc(Cl)cc2)C1` (stereo not given), for which the inhibition was -14.3%. For `Nc1ccc(NC(=S)NCc2ccco2)cc1[N+](=O)[O-]`, the inhibition is -4.64%. `Cc1ccc(S(=O)(=O)N2CCCC2c2nc3ccccc3[nH]2)c(C)c1` (stereo not given): the inhibition is -4.68%. Turning to `CC(C)C(=O)N1CCC1(C)C(=O)Nc1ccccn1` (stereo not given), the inhibition was -6.44%. As for `Clc1ccccc1Cn1ncc2c(N3CCN(CCOc4cccc5ccccc45)CC3)ncnc21`, the inhibition was -10.9%.

In the case of `COc1cccc(CN2CCC(C(=O)NC(c3cccc(OC)c3)c3ccccn3)CC2)c1` (stereo not given), the inhibition was -3.62%. Regarding `O=C(NNc1cccc(Cl)c1)[C@@H]1CCCN1c1nccc(Nc2ccccc2)n1`, the inhibition is -0.74%. In the case of `CC(C)(C)c1cc2nc(-c3ccccc3)cc(C(=O)NC3CCCCNC3=O)n2n1` (stereo not given), the inhibition was 1.91% and -3.83%. With `COc1cccc(CN2CCCN(c3nc(Cc4ccccc4)nc4c3c(C)nn4-c3ccc(F)cc3)CC2)c1`, the inhibition was -3.74%. For `N#Cc1cccc(NC(=O)CN(Cc2ccco2)Cc2cccs2)c1`, the inhibition is -0.473%.

Consider `CCC1CSC(=Nc2ccc(Cl)cc2)N1C(=O)c1ccc(C)nc1` (stereo not given), for which the inhibition was -0.466%.
